Experimental data as given in PubChem BioAssay (Tox21).
Inconclusive results are not listed. A call without a number means that no potency is given here. Activity calls are given as the source filed them. Unless noted, the call rests on the fitted dose curve.

Assays:
[1] = Nuclear factor erythroid 2-related factor 2/antioxidant responsive element (Nrf2/ARE) small molecule agonists: qHTS cell viability counter screen in human keratinocytes (AID 1919968; active means well fitted curve in the direction sought with a large enough effect in the repeat runs; an effect the other way counts as inactive or inconclusive; further: nearly all actives have a fitted effect of over 55% in size)
How it was run: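 Fluorescence read-out from CellTiter-Fluor after 1 h at 37 C. Wells held HaCaT-derived ARE-luciferase reporter cells (1,500/well) treated 23 h with DMSO-dissolved compounds. Run in the same wells as the luciferase agonist read.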

[2] = Nuclear factor erythroid 2-related factor 2/antioxidant responsive element (Nrf2/ARE) small molecule agonists: luciferase reporter gene qHTS assay in human keratinocytes (AID 1919969); further: nearly all actives have a fitted effect of over 35% in size
[3] = biological target: KiSS-1 receptor (Homo sapiens) (UniProt Q969F8); assay: Human kisspeptin (KISS1R) small molecule agonists, calcium flux assay in KISS1R-HEK293 cells (AID 1920064; active means well fitted curve in the direction sought with a large enough effect in the repeat runs; an effect the other way counts as inactive or inconclusive)
How it was run: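 Calcium flux read-out: kinetic fluorescence at Ex/Em=480/540, 1 s intervals over 3 min, after pin-tool compound addition to dye-loaded KISS1R-HEK293 cells. Fifteen concentrations, triplicates.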

[4] = G protein-coupled receptor (GPCR) small molecule agonists, calcium flux assay: HEK293 wild type cell line counter screen (AID 1920065)
How it was run: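 Agonist mode; 18 h seeding at 37 C, 1 h dye load at 37 C; compounds pinned from DMSO, ATP as positive control; kinetic fluorescence 480/540 nm, 3 min, 1 s reads; 15 concentrations, triplicate.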

[5] = p53 small molecule agonists, cell-based qHTS assay with rat liver microsomes (AID 1963578)
How it was run: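 Compound in DMSO added to p53RE-bla cells 5 h post-plating; rat microsomes/NADPH 0.5 mg/mL final; 16 h, 37 C; LiveBLAzer 2 h RT.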

[6] = p53 small molecule agonists, cell-based qHTS assay with human liver microsomes: qHTS cell viability counter screen (AID 1963579); further: nearly all actives have a fitted effect of over 45% in size
How it was run: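 HLM-supplemented (0.5 mg/mL final) and NADPH-supplemented (0.5 mg/mL final) p53RE-bla cultures, 4,000 cells per well, were dosed with compounds in DMSO for 16 h at 37 C; luminescent ATP detection (CellTiter-Glo, 30 min, room temperature) quantified surviving cells.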

[7] = p53 small molecule agonists, cell-based qHTS assay with rat liver microsomes: qHTS cell viability counter screen (AID 1963580); further: nearly all actives have a fitted effect of over 45% in size
How it was run: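 Luminescent ATP readout (CellTiter-Glo, 30 min at room temperature) reports viability of p53RE-bla HCT-116 cells after 16 h at 37 C with test compounds under metabolic activation by rat liver microsomes and NADPH at 0.5 mg/mL final each.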

[8] = p53 small molecule agonists, cell-based qHTS assay: qHTS cell viability counter screen (AID 1963581); further: nearly all actives have a fitted effect of over 45% in size
How it was run: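 Cytotoxicity read-out: ATP-based luminescence (CellTiter-Glo, 30 min RT) measured in the same wells as the p53 reporter assay, HCT-116 p53RE-bla cells, 16 h compound exposure at 37 C.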

[9] = p53 small molecule agonists, cell-based qHTS assay (AID 1963582; active means well fitted activation curve with a large enough effect in the signal ratio in the repeat runs, not every such curve was filed as active; the % refers to the signal ratio)
How it was run: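 Fluorescence intensity read-out of a beta-lactamase reporter under a p53 response element. Cells were exposed to DMSO-dissolved compounds for 16 h at 37 C, then developed with FRET substrate for 2 h at RT.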

[10] = biological target: 5-hydroxytryptamine receptor 2A (Homo sapiens) (UniProt P28223); assay: 5-hydroxytryptamine receptor 2A (HTR2A) small molecule agonists, cell-based qHTS assay (AID 1963587); further: nearly all actives have a fitted effect of over 30% in size
How it was run: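 HTR2A-CHO cells, plated 18 h at 37 C/5% CO2, dye-loaded 1 h at 37 C; compounds in DMSO added by pin tool (agonist mode). Intracellular calcium flux read as kinetic fluorescence on FDSS over 2 min at 1 s intervals.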

[11] = biological target: Muscarinic acetylcholine receptor M1 (Homo sapiens) (UniProt P11229); assay: Cholinergic receptor muscarinic 1 (CHRM1) small molecule agonists, cell-based qHTS assay (AID 1963589); further: nearly all actives have a fitted effect of over 35% in size
How it was run: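 Calcium flux read-out: kinetic fluorescence at 1 sec intervals after pin-tool compound addition to dye-loaded CHRM1-CHO cells (human M1). Agonist mode; 15 concentrations tested in triplicate independent runs.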

[12] = cAMP Responsive Elements (CRE) small molecule antagonists, cell-based qHTS assay (AID 1963591; active means well fitted inhibition curve with a large enough effect in the signal ratio in the repeat runs, not every such curve was filed as active; the % refers to the signal ratio)
How it was run: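 HEK293T CRE-bla; 18 h preincubation; compound pin-transfer; NKH477 0.25 uM final, 3 h, 37 C; LiveBLAzer FRET substrate 2 h RT.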

[13] = biological target: Beta-2 adrenergic receptor (Homo sapiens) (UniProt P07550); assay: Adrenergic beta2 receptor (ADRB2) small molecule agonists, cell-based qHTS assay (AID 1963593); further: potency means the concentration at half of the fitted maximal effect;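 on activation: CHO cells stably overexpressing human ADRB2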
How it was run: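 CHO cells stably over-expressing ADRB2 were plated overnight at 37C, then dosed with compounds plus a stimulation mix containing 100uM IBMX and 25uM Ro-20-1724 for 0.5hr at room temperature. cAMP was measured by HTRF competition, 1hr.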

[14] = biological target: D(2) dopamine receptor (Homo sapiens) (UniProt P14416); assay: Dopamine D2 receptor (DRD2) small molecule agonists, cell-based qHTS assay (AID 1963594); further: nearly all actives have a fitted effect of over 35% in size
How it was run: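 HEK293 cells stably expressing DRD2 were cultured 24 h at 37 C, then given Ro20-1724 (0.1 mM final) and compounds for 10 min at room temperature. NKH477 (200nM) was then added for 30 min. cAMP was read by HTRF.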

[15] = biological target: D(2) dopamine receptor (Homo sapiens) (UniProt P14416); assay: Dopamine D2 receptor (DRD2) small molecule antagonists, cell-based qHTS assay (AID 1963595; active means well fitted inhibition curve with a large enough effect in the signal ratio in the repeat runs, with a control signal flat; the % refers to the signal ratio; further: potency means the concentration at half of the fitted maximal effect)
How it was run: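 DRD2-HEK293; 0.1 mM Ro20-1724; cpd 10 min RT; NKH477 200 nM + quinpirole 12 nM, 30 min RT; HTRF cAMP (cAMP-d2/anti-cAMP cryptate), 665/620 nm ratio after 1 h.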

[16] = biological target: 5-hydroxytryptamine receptor 2A (Homo sapiens) (UniProt P28223); assay: 5-hydroxytryptamine receptor 2A (HTR2A) small molecule antagonists, cell-based qHTS assay (AID 1963586); further: nearly all actives have a fitted effect of over 45% in size
How it was run: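 CHO cells stably expressing human HTR2A were plated for 18 h at 37 C, then loaded with calcium dye for 1 h. Compounds were preincubated 5 min at room temperature before DOI (4 nM solution) was added. Kinetic fluorescence was read for 3 min.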

[17] = biological target: Muscarinic acetylcholine receptor M1 (Homo sapiens) (UniProt P11229); assay: Cholinergic receptor muscarinic 1 (CHRM1) small molecule antagonists, cell-based qHTS assay (AID 1963588); further: nearly all actives have a fitted effect of over 40% in size
How it was run: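 Compounds were tested at 15 concentrations in three independent runs. Dye-loaded CHRM1-CHO cells were exposed 5 min at room temperature before stimulation by acetylcholine added at 50nM. Intracellular calcium was read kinetically on FDSS for 3 min.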

[18] = biological target: Beta-2 adrenergic receptor (Homo sapiens) (UniProt P07550); assay: Adrenergic beta2 receptor (ADRB2) small molecule antagonists, cell-based qHTS assay (AID 1963592); further: series mostly up to about 92 µM; nearly all actives have a fitted effect of over 50% in size
How it was run: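 Assay format: CHO-ADRB2 cells, 18-20hr seeding at 37C/5% CO2, then compound plus 1nM isoproterenol agonist mix for 0.5hr RT. Homogeneous time-resolved fluorescence cAMP detection after 1hr, expressed as 665/615 nm ratio.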

[19] = cAMP Responsive Elements (CRE) small molecule agonists, cell-based qHTS assay (AID 1963590)
How it was run: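 Beta-lactamase reporter readout: LiveBLAzer B/G FRET substrate, 2 h at room temperature, added after 3 h compound treatment of CRE-bla HEK 293T cells at 37 C/5% CO2.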

[20] = p53 small molecule agonists, cell-based qHTS assay with human liver microsomes (AID 1963577);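 further: p53 response element beta-lactamase reporter cells with liver microsomes plus NADPH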
How it was run: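 Reporter activation was measured by LiveBLAzer fluorescence intensity in p53RE-bla cells, which had been exposed to compounds for 16 h at 37 C alongside 0.5 mg/mL human liver microsomes and 0.5 mg/mL NADPH (final concentrations).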

D(2) dopamine receptor (Homo sapiens), sequence (P14416 whole entry, looked up): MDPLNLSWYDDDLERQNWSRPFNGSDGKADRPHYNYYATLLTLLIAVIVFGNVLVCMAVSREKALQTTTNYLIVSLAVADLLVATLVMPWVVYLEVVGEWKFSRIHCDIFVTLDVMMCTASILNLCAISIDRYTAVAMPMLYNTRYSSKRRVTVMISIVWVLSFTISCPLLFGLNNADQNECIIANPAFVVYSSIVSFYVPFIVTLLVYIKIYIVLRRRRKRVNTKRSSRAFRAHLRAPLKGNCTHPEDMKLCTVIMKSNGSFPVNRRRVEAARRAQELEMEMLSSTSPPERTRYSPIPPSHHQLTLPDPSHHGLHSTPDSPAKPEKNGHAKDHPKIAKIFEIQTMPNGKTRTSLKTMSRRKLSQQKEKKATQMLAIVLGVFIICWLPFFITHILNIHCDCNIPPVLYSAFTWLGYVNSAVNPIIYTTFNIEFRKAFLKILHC
KiSS-1 receptor (Homo sapiens), sequence (Q969F8 whole entry, looked up): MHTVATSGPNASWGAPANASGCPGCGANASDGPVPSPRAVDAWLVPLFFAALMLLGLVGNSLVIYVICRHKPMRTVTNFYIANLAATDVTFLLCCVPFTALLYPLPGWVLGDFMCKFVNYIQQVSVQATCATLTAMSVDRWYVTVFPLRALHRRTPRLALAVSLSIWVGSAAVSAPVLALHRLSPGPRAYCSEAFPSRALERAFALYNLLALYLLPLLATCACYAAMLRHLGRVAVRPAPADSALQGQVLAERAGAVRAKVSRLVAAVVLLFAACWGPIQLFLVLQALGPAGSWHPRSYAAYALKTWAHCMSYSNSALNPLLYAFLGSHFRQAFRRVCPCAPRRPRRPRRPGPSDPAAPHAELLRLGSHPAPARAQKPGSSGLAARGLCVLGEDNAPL
Beta-2 adrenergic receptor (Homo sapiens), sequence (P07550 whole entry, looked up): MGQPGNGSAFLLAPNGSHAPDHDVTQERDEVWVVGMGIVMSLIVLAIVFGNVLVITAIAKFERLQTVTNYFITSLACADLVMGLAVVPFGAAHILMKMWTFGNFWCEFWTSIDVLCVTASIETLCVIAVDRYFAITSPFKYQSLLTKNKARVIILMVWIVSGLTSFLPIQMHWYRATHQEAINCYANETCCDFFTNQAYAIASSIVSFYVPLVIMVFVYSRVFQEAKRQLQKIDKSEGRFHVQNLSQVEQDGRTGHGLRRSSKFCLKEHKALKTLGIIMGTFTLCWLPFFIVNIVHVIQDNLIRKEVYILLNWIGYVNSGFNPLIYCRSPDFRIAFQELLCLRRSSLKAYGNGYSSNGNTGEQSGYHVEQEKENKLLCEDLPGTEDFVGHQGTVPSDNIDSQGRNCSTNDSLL
5-hydroxytryptamine receptor 2A (Homo sapiens), sequence (P28223 whole entry, looked up): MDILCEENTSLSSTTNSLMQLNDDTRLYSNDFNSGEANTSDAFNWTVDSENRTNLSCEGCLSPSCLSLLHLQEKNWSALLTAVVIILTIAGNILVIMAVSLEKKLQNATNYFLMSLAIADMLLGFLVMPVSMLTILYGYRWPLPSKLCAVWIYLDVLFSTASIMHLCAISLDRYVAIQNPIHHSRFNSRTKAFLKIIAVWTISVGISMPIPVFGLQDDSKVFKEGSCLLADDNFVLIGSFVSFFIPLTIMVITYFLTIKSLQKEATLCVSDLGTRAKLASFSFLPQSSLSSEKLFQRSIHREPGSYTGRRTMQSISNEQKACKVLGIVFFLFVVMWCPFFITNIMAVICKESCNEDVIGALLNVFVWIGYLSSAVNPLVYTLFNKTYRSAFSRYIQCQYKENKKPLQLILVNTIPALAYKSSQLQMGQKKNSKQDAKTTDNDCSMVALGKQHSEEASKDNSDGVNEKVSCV
Muscarinic acetylcholine receptor M1 (Homo sapiens), sequence (P11229 whole entry, looked up): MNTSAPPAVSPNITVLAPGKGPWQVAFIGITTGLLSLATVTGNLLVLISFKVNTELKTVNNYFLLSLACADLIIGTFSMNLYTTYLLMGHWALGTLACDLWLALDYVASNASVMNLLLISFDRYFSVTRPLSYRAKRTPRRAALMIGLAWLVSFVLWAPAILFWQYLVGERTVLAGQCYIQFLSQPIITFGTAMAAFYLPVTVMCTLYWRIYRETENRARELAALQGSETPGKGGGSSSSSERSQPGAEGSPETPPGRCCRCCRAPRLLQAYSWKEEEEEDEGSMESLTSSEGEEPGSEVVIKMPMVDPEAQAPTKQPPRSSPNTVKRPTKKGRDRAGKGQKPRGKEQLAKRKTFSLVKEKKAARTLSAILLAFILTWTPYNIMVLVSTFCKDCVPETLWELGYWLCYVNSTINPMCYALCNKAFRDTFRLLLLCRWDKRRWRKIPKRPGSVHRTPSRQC

| Compound | Potency [1] | Potency [2] | Potency [3] | Potency [4] | Potency [5] | Potency [6] | Potency [7] | Potency [8] | Potency [9] | Potency [10] | Potency [11] | Potency [12] | Potency [13] | Potency [14] | Potency [15] | Potency [16] | Potency [17] | Potency [18] | Potency [19] | Potency [20] |
| --- | --- | --- | --- | --- | --- | --- | --- | --- | --- | --- | --- | --- | --- | --- | --- | --- | --- | --- | --- | --- |
| CC(C)(C)NC[C@H](O)c1ccc(O)cc1Cl | inactive | inactive | inactive | inactive | inactive | inactive | inactive | inactive | inactive | inactive | inactive | inactive | 6 nM (active) | inactive | 84.1 nM (active) |  |  |  |  |  |
| CC(C)[C@]12CC(=O)[C@H](C)[C@H]1C2 | inactive | inactive | inactive | inactive |  | inactive | inactive | inactive |  | inactive | inactive |  | inactive | inactive | inactive | inactive | inactive | inactive |  |  |
| ClSC(Cl)(Cl)Cl | inactive | inactive |  | inactive |  | inactive | inactive | inactive |  | inactive | inactive | inactive | inactive | inactive | inactive | inactive | inactive |  | inactive |  |
| COCc1cnc(C2=NC(C)(C(C)C)C(=O)N2)c(C(=O)O)c1 (stereo unspecified) | inactive | inactive | inactive | inactive |  | inactive | inactive |  |  |  | inactive | inactive | inactive |  | inactive | inactive | inactive | inactive | inactive |  |
| O=C(C(Cl)(Cl)Cl)C(Cl)(Cl)Cl | inactive | inactive |  | inactive |  | inactive | inactive | inactive |  | inactive | inactive | inactive |  | inactive | inactive |  | inactive | inactive | inactive |  |
| O=C(O)CBr | inactive |  | inactive | inactive | inactive | inactive | inactive | inactive | inactive | inactive | inactive | inactive |  | inactive | inactive | inactive | inactive | inactive | inactive | inactive |
| Cc1ccccc1 | inactive | inactive |  |  | inactive | inactive | inactive | inactive | inactive |  |  |  |  |  |  |  |  |  |  | inactive |
| CCCCCCBr | inactive |  | inactive | inactive | inactive | inactive | inactive | inactive | inactive | inactive | inactive | inactive |  | inactive | inactive | inactive | inactive |  | inactive | inactive |
